# Measurements reported in PubChem BioAssay AID651815 (National Center for Advancing Translational Sciences (NCATS), 2012).
# Where “and” joins values, the source holds several entries; their conditions need not be identical. Identical values can stand only once. Out of some 2,100 compounds screened, about 1,100 (52%) were called active. About 29% were inconclusive and are not listed. Calls follow the shape of the dose curve; as a rule, active = well fitted inhibition curve with a large enough effect; inconclusive = small, poorly fitted or top-dose-only effect; inactive = no such curve, though single readings can be large or run the other way. The set was probably picked from earlier hits. The list shows a part of the results.
# Biological target: DNA dC->dU-editing enzyme APOBEC-3F (Homo sapiens) (UniProt Q8IUX4)
# Experiment: qHTS for inhibitors of Vif-A3F interactions: Cherry picks counterscreen; also: nearly all actives have a fitted effect of over 65% in size
# Conditions: HeLa A3F-eYFP/Vif cells, eYFP fluorescence, 24 h; series mostly up to 46.1 µM
# Outline: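 Rescue of Vif-driven A3F-eYFP degradation read as cellular eYFP fluorescence after 24 h compound exposure (several concentrations) in stable HeLa cells; MG132 (2 mM stock) as positive control.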
# Potency is read from the fitted curve at half-maximal effect.
# DNA dC->dU-editing enzyme APOBEC-3F (Homo sapiens), sequence (Q8IUX4 whole entry, looked up): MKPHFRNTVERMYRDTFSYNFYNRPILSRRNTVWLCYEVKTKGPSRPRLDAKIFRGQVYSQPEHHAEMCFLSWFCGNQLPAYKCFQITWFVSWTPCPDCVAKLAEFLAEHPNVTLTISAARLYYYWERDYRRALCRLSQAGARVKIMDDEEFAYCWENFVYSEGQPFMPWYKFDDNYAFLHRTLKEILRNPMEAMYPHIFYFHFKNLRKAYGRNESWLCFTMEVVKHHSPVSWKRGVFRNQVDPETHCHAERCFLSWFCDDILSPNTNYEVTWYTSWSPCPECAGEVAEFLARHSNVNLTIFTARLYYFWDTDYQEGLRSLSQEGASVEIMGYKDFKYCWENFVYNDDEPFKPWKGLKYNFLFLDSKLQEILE
row,SMILES,Potency
1,O=c1oc2cc(O)ccc2cc1-c1nc(-c2ccc(Cl)c(Cl)c2)cs1,2.06 µM (active)
2,CC1=CN2C(=N)/C(=C/c3ccc([N+](=O)[O-])o3)C(=O)N=C2S1,14 µM (active)
3,C=CCN=c1scc(-c2ccc(F)cc2)n1/N=C/c1ccccn1,inactive
4,COc1cc(C2C(C#N)=C(N)Oc3cc(O)ccc32)cc2c1OCO2 (stereo unspecified),15.8 µM (active)
5,Oc1ccc(/C=N\Nc2nncc(-c3ccccc3)n2)cc1,19.8 µM (active)
6,O=S(=O)(Nc1nc2ccccc2nc1N1CCc2ccccc2C1)c1ccc(Br)cc1,23.1 µM (active)
7,CC1(C)Cc2ccccc2C2CC(O)C(=O)N21 (stereo unspecified),18.4 µM (active)
8,Cc1ccc(-c2cn3nc(-c4ccccc4)c(-c4ccccc4)nc3n2)cc1,18.4 µM (active)
9,C(=Cc1c[nH]c2ccccc12)c1nccc2ccccc12,20.6 µM (active)
10,COc1cc(SC)ccc1C(=O)N1CCN(c2ccccc2OC)CC1,3.53 µM (active)
11,CC(=O)Nc1ccc(NC(=O)C/C(C)=N/NC(N)=S)cc1,inactive
12,CCN(CC)c1ccc2cc(-c3nc(-c4ccc(Cl)cc4Cl)cs3)c(=O)oc2c1,inactive
13,COc1ccc(OC)c(/C=C/c2nc3ccccc3[nH]c2=O)c1,5.8 µM (active)
14,CCOC(=O)c1ccc(N=Nc2c(C)c(C#N)c(O)[nH]c2=O)cc1,inactive
15,O=C(NCc1ccccc1)C1Cc2c(-c3cccc(F)c3)ccnc2O1 (stereo unspecified),2.8 µM (active)
16,N#CC1=C(N)C(C#N)(C#N)[C@H](c2ccoc2)[C@H]2CN(Cc3ccccc3)CC=C12,4.98 µM (active)
17,CCOC(=O)Nc1cc2c(c(N)n1)N=C(c1ccccc1)CN2,0.116 µM (active)
18,CC(=O)Nc1sc2c(c1-c1nc3ccccc3s1)CCN(C(C)C)C2,3.26 µM (active)
19,COc1ccc(-c2cc(-c3nnc(COC(=O)c4ccncc4)o3)c3ccccc3n2)cc1OC,inactive
20,COc1cccc(/C(O)=C/c2nc3ccc(C(=O)NCCc4ccc(Cl)cc4)cc3[nH]c2=O)c1,16.4 µM (active)
21,O=C(NC(=S)Nc1ccccc1N1CCCCC1)c1ccccc1,inactive
22,COc1ccc(C2C(C#N)=C(N)Oc3c2ccc2cccnc32)cc1OC (stereo unspecified),3.53 µM (active)
23,Cn1nnnc1SCCNCc1cc(Br)ccc1OCc1ccccc1Cl,inactive
24,COc1ccc(/C=N\NC(=O)c2ccccc2F)cc1COc1ccc(F)cc1F,2.23 µM (active)

row,SMILES,Potency
1,CCCCN1C(=O)/C(=C/C=C2\Oc3ccccc3N2CC)SC1=S,inactive
2,Nc1nc2n[nH]nc2c(=O)[nH]1,9.2 µM (active) and 3.96 µM (active)
3,CCOC(=O)Nc1ccc2nc(-c3cscn3)[nH]c2c1,5.59 µM (active)
4,CCOc1ccc(C2CC(c3c(O)c4ccccc4oc3=O)=NN2c2ccccc2)cc1OC (stereo unspecified),14.6 µM (active)
5,Cc1ccc2nsnc2c1NC(=O)c1ccc(-c2cc(Cl)ccc2Cl)o1,14 µM (active)
6,C=CCN1C(=O)c2ccc(C(=O)N(CC(C)C)c3c(N)n(CCCC)c(=O)[nH]c3=O)cc2C1=O,inactive
7,CCOCCCNC(=O)/C(C#N)=C/c1ccc([N+](=O)[O-])o1,20.6 µM (active)
8,CC(C)N1CCc2c(sc(NC(=O)c3cc4cc([N+](=O)[O-])ccc4s3)c2C(N)=O)C1,23.1 µM (active)
9,CCOC(=O)N1CCC(Nc2nc3ccccc3nc2NS(=O)(=O)c2ccc(Cl)cc2)CC1,23.1 µM (active)
10,CCNc1ccc(Br)cc(C(=O)/C=C/c2ccc3c(c2)OCO3)c1=O,18.4 µM (active)
11,Cc1ccc(S(=O)(=O)Nc2cc(Cl)c(O)c3ncccc23)cc1,inactive
12,Cc1cc(C)cc(NC(=O)Cn2cc(C(=O)C3CCCCC3)c3ccccc32)c1,16.4 µM (active)
13,CN1/C(=C\C=C(/C#N)C(=O)Nc2ccccc2F)C(C)(C)c2ccccc21,16.4 µM (active)
14,CC(=O)Nc1cccc(-c2ccnc3c2CC(C)(C(=O)Nc2cccc(C(C)=O)c2)O3)c1 (stereo unspecified),9.94 µM (active)
15,COc1ccc2[nH]cc(/C=C/c3cc[n+](C)cc3)c2c1,16.4 µM (active)
16,CN(C)c1ccc(/C=C/c2nccc3ccccc23)cc1,20.6 µM (active)
17,Cc1noc(C)c1COc1ccc(C(=O)NNC(=O)c2ccccc2)cc1,4.98 µM (active)
18,CCOC(=O)c1cc(-c2ccccc2)sc1NC(=S)Nc1cc(C)ccn1,18.4 µM (active)
19,N#CC1=C(N)Oc2ccc3ccccc3c2C1c1cccnc1 (stereo unspecified),2.8 µM (active)
20,Cc1cccc2cc3c(N)c(C(=O)Nc4ccc(N5CCOCC5)cc4)sc3nc12,12.5 µM (active)
21,CCCCn1c(N)c(N(CCC(C)C)C(=O)c2ccc([N+](=O)[O-])o2)c(=O)[nH]c1=O,inactive
22,CC(NC(=O)/C(C#N)=C/c1ccc([N+](=O)[O-])o1)c1ccccc1 (stereo unspecified),18.4 µM (active)
23,COC(=O)CCC(=O)NC(=S)Nc1sc(C)c(C)c1C(N)=O,1.25 µM (active)
24,Cc1cc(/C=C/c2ccnc3ccccc23)ccc1N,16.4 µM (active)

row,SMILES,Potency
1,N#C/C(=C\c1ccccc1[N+](=O)[O-])C(=O)NCc1ccccc1,inactive
2,CN(C)c1ccc(/C=C/c2ccnc3ccccc23)cc1,18.4 µM (active)
3,COc1ccc(NC(=O)c2sc3nc4c(cc3c2N)CN(Cc2ccccc2)CC4)c(OC)c1,18.4 µM (active)
4,C/C(=N/NC(N)=S)c1ccc(Br)s1,inactive
5,CCOC(=O)c1csc(NC(=O)c2cc(-c3ccccn3)nc3ccccc23)n1,inactive
6,COc1cc(OC)cc(C(=O)N2CC(=O)Nc3ccccc32)c1,1.25 µM (active)
7,CC(C)NC(=S)N/N=C1\CCCCc2ccccc21,inactive
8,COC(=O)c1sccc1NC(=S)Nc1cc(C)cc(C)c1,inactive
9,N#Cc1c(C(F)(F)F)cc(-c2cccs2)nc1SCC(=O)Nc1ccc(Cl)cc1,7.31 µM (active)
10,COC(=O)c1ccc(NC(=O)CC2Nc3cc(C)c(C)cc3NC2=O)cc1 (stereo unspecified),9.2 µM (active)
11,Fc1ccccc1Nc1nc2ccccc2n2nnnc12,14.6 µM (active)
12,Nc1c(C(=O)Nc2nccs2)sc2nc(-c3cccs3)cc(C(F)(F)F)c12,11.2 µM (active)
13,CC(C)COc1ccc(C(=O)N/C(=C/c2cccc([N+](=O)[O-])c2)C(=O)O)cc1,inactive
14,COc1cccc(Nc2nc(Nc3ccc(Cl)c(C(=O)O)c3)nc(C)c2[N+](=O)[O-])c1,inactive
15,CN(C)CCCN(C(=O)/C=C/c1cccs1)c1nc2ccc(F)cc2s1,inactive
16,CCSc1ncc(Cl)c(C(=O)N2CCN(c3ccccc3OC)CC2)n1,2.06 µM (active)
17,CCCN1CCc2c(sc(NC(=O)c3ccc(S(=O)(=O)N(C)c4ccccc4)cc3)c2C(N)=O)C1,23.1 µM (active)
18,COCCCNC(=S)N/N=C/c1ccc(OC)cc1,inactive
19,COc1ccc(NC(=O)C2(C)Cc3c(-c4cccc(C(N)=O)c4)ccnc3O2)cn1 (stereo unspecified),12.5 µM (active)
20,CS(=O)(=O)N(CC(=O)N1CCN(Cc2ccccc2)CC1)c1ccccc1F,inactive
21,O=C1N/C(=N\N=C\c2ccco2)SC1Cc1ccccc1[N+](=O)[O-] (stereo unspecified),inactive
22,CC(=O)Nc1cccc(-c2ccnc3c2CC(C)(C(=O)NCc2cccs2)O3)c1 (stereo unspecified),4.44 µM (active)
23,CCN(CC)C(=O)c1sc2nc(-c3cccs3)cc(-c3ccc(Cl)cc3)c2c1N,14 µM (active)
24,COc1ccc(C2C(C#N)=C(N)Oc3cc(N)ccc32)cc1OC (stereo unspecified),12.5 µM (active)

row,SMILES,Potency
1,COc1ccccc1CNC(=O)c1ccc(Nc2nc3ccccc3n3nnnc23)cc1,23.1 µM (active)
2,CC1=C(n2nnc3ccccc32)C(c2ccccc2)C(C#N)=C(N)O1 (stereo unspecified),inactive
3,COc1ccc(COn2c(=O)c(C)[n+]([O-])c3ccccc32)cc1OC,inactive
4,CC(=O)c1cccc(-c2ccnc3c2CC(C(=O)Nc2ccc(Cl)cc2)O3)c1 (stereo unspecified),4.98 µM (active)
5,Cc1ccc(C)c2nc3sc(C(=O)N4CCOCC4)c(N)c3cc12,15.8 µM (active)
6,Cc1c(C(=O)C(=O)N2CC=C(c3ccccc3)CC2)c2ccccc2n1C,2.5 µM (active)
7,CCCCNc1c(-c2ccc(SC3CCCCC3)cc2)nc2cnccn12,4.44 µM (active)
8,O=c1c(Cl)c2oc3ccccc3nc-2c2ccccc12,16.4 µM (active)
9,Clc1ccccc1/C=N/NC1=Nc2cccc3cccc1c23,16.4 µM (active)
10,COc1ccc2c(Cl)c(C(=O)N/N=C3\CCCC(=O)C3)sc2c1,17.7 µM (active)
11,CC(C)(C)n1ncc2c(=O)n(CC(=O)NCc3ccc(F)cc3)cnc21,14 µM (active)
12,CCCCN1C(=O)/C(=C2/Sc3ccccc3N2C)S/C1=N\c1ncn[nH]1,20.6 µM (active)
13,C(=Cc1c[nH]c2ccccc12)c1ccc2ccccc2n1,18.4 µM (active)
14,Cc1cccc(/C=C/C(=O)c2ccc([N+](=O)[O-])o2)c1,4.98 µM (active)
15,CCN(CCCN(C)C)c1ccc(/C=C/c2ccnc3ccccc23)cc1,20.6 µM (active)
16,C/C(=N\NC(=O)C(C)n1nc(C)c([N+](=O)[O-])c1C)c1ccccc1O (stereo unspecified),inactive
17,COc1ccc(NC(=S)NN(C)C(=S)Nc2ccc(OC)cc2)cc1,3.14 µM (active)
18,Cc1oc(C)c2c(=O)ccc3c(c12)OC(N)=C(C#N)C3c1ccc(F)cc1 (stereo unspecified),inactive
19,NC(=S)N/N=C/c1cccc(O)c1O,inactive
20,OCC[n+]1ccc(/C=C/c2c[nH]c3ccccc23)cc1,5.8 µM (active)
21,CN(C)c1ccc(/C=C/c2cc[n+](C)cc2)cc1,17.7 µM (active)
22,S=C(NCCSCc1ccc(Cl)cc1)Nc1ccccc1,inactive
23,COc1ccc(NC(=O)CSc2ccc3c4c(cccc24)C(=O)c2ccccc2-3)cc1,14.6 µM (active)
24,COc1ccc(-n2c(O)c(/C=N/NS(=O)(=O)c3cc(C)ccc3C)c3ccccc3c2=O)cc1OC,13 µM (active)
